# Results: PubChem BioAssay (EPA / NIEHS)
# Several values for one entry are separate records, joined by “and”; a condition that tells them apart may be missing. Equal entries are not always repeated. The source holds several records for some structures; these can differ, active in one and inactive in another. Activity calls are given as the source filed them. The calls were made as follows: active = hit-call score of the fitted dose curve at least 0.9, where 1 is the maximum; inactive = score below 0.9.
# Read-out: Collagen III, COL3A1 (gene 1281)
# Test: BSK_MyoF_CollagenIII: BioMAP Diversity Plus: MyoF Assay for Collagen III Biomarker Activity (AID 2284239)
# Settings: primary human lung fibroblasts
# Experimental: BSK_MyoF is a cell-based, multiplexed-readout assay that uses lung fibroblasts, […], with measurements taken at 24 hours after chemical dosing in a microplate: 96-well plate.BSK_MyoF_CollagenIII is an assay component measured in the BSK_MyoF assay. It measures Collagen III antibody related to regulation of gene expression using ELISA technology.Data from the assay component BSK_MyoF_CollagenIII was analyzed at the endpoint, BSK_MyoF_CollagenIII, in the positive analysis fitting direction relative to DMSO as the negative control and baseline of activity. Using a type of binding reporter, gain or loss-of-signal activity can be used to understand protein changes. To generalize the intended target to other relatable targets, this assay endpoint is annotated to the 'cell adhesion molecules' intended target family, where the subfamily is 'collagen'.
# The levels of cell surface (or secreted, indicated by the prefix "s") biomarker endpoints were measured by ELISA. Overt cytotoxicity to cells in confluent adherent cultures (all systems other than the BT system) was assessed by measuring total protein levels using sulforhodamine B (SRB) staining in parallel cultures at the time of biomarker measurements, indicated as SRB endpoints. For proliferation assays for adherent cell types, individual cell types are cultured at sub-confluence and relative cell numbers quantified by SRB staining at time points optimized for each system (48 h: 3C and CASM3C systems; 72 h: BT and HDF3CGF systems; 96 h: SAg system). SRB was performed by staining cells with 0.1% SRB after fixation with 10% TCA and reading wells at 560 nm.Viability and proliferation of PBMC (T cells) was quantified by Alamar Blue reduction for the SAg and BT systems. For PBMC viability (referred to as PBMC Cytotoxicity within the assay endpoint names), cells were plated (75,000/well in a 96-well plate) and then chemical samples added for 1 h before addition of activators, SEB and TSST-1 (20 ng/mL final concentration each). Cells were incubated for 90 h. Then, Alamar Blue (20 uL/well) (Invitrogen, Cat DAL1100) was added for 6 h, and the plates were read with a fluorescence microplate reader at 546/580 nm (excitation/emission). For PBMC proliferation, cells were plated and activated as above but incubated for only 16 h prior to addition of Alamar Blue. Plates were read after 6 h.
Structure (SMILES),outcome,AC50
CCCCC(CC)COC(=O)c1c(Br)c(Br)c(Br)c(Br)c1C(=O)OCC(CC)CCCC (centres undefined),inactive,
CC(C)Nc1ccc(Nc2ccccc2)cc1,,20 µM (active)
CCOP(=S)(OCC)SCS(=O)(=O)CC,inactive,
COP(=O)(O)OC,inactive,
CCCCC(CC)COP(=O)(Oc1ccccc1)Oc1ccccc1 (centres undefined),,9.45 µM (active)
O=C(O)C=CC(F)(C(F)(F)F)C(F)(F)F,inactive,
Cc1c([N+](=O)[O-])cc2c(c1[N+](=O)[O-])C(C)(C)CC2(C)C,inactive,
O=P(OCC(Br)CBr)(OCC(Br)CBr)OCC(Br)CBr (centres undefined),inactive,
Cc1ccc2c(c1N)C(=O)c1ccccc1C2=O,,1.43 µM (active)
O=C(O)C(F)(F)OC(F)(F)C(F)(F)OC(F)(F)F,inactive,
CC(O)C(F)(F)C(F)(F)F (centres undefined),inactive,
CCOP(=S)(OCC)SCSc1ccc(Cl)cc1,inactive,
CCOP(=S)(NC(C)C)Oc1ccccc1C(=O)OC(C)C (centres undefined),inactive,
O=S(=O)(F)C(F)(F)C(F)(F)C(F)(F)C(F)(F)C(F)(F)C(F)(F)C(F)(F)C(F)(F)F,inactive,
CC(Cl)CN(C)C (centres undefined),inactive,
CCOP(=S)(S)OCC,inactive,
O=C(O)C(F)(F)OC(F)(F)C(F)(F)OC(F)(F)C(=O)O,inactive,
COP(N)(=S)OC,inactive,
OCC(F)(F)OC(F)(F)C(F)(F)OC(F)(F)C(F)(F)OC(F)(F)F,,19.7 µM (active) and 23.9 µM (active)

Structure (SMILES),outcome,AC50
OCC(F)(F)OC(F)(F)C(F)(F)OC(F)(F)CO,inactive,
c1ccc2c(c1)sc1ccccc12,inactive,
NC(=O)C(F)(F)C(F)(F)F,inactive,
COC(=O)C(F)(F)C(F)(F)OC(F)(C(F)(F)F)C(F)(F)OC(F)=C(F)F (centres undefined),inactive,
O=C(O)C(F)(OC(F)(F)C(F)(F)C(F)(F)F)C(F)(F)F (centres undefined),inactive,
OCC(F)(F)OC(F)(F)C(F)(F)OC(F)(F)C(F)(F)OC(F)(F)CO,inactive,
C=CC(=O)OCC(F)(F)C(F)F,inactive,48.7 µM (active)
CC(C)(C)c1ccccc1OP(=O)(Oc1ccccc1)Oc1ccccc1,,25.2 µM (active)
O=C(O)C(F)(F)C(F)(F)C(=O)O,inactive,
O=S1(=O)OCC2C(CO1)C1(Cl)C(Cl)=C(Cl)C2(Cl)C1(Cl)Cl (centres undefined),inactive,
N#Cc1cc([N+](=O)[O-])ccc1N,inactive,
C=CC(=O)OCC(CC)(COC(=O)C=C)COC(=O)C=C,,4.87 µM (active)
N#Cc1c(-c2ccc(Cl)cc2)[nH]c(C(F)(F)F)c1Br,,0.63 µM (active)
ClC(Cl)=C(c1ccc(Cl)cc1)c1ccccc1Cl,,7.34 µM (active)
Nc1ccc([N+](=O)[O-])cc1Cl,inactive,
CCOP(=S)(OCC)SCn1nnc2ccccc2c1=O,inactive,
CCCCOCCOP(=O)(OCCOCCCC)OCCOCCCC,inactive,
O=c1ssc(Cl)c1Cl,,9.69 µM (active)
FC(F)(F)C(F)(C(F)(F)F)C(F)(F)C(F)(F)CC1CO1 (centres undefined),inactive,
